Assay outcomes (PubChem)
Shown are actives, neighbours in structure and some others; about 2.9% of the full set was active somewhere.
S1P3 antag = S1P3 receptor antagonists, primary screen, cell-based. inhibition, % at 4.98 µM. AID 485, 2006. 170,000 compounds, 0.27% hits. Sphingosine 1-phosphate receptor 3 (Homo sapiens), Q99500. CHO S1P3 NFAT-BLA reporter, FRET fluorescence, antagonist mode;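 active = inhibition above the plate cutoff, the mean inhibition of test wells on that plate plus 3 SD, cut at about 28% in these data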;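 also: cells challenged with S1P at its EC80 of 0.8 µM; blue over green emission ratio from cleaved BLA substrate after 4 h stimulation; 0% = S1P-stimulated wells and 100% = unstimulated DMSO-only wells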
Hsp70 activator = Hsp70 transcriptional activators, primary screen, cell-based, HeLa, Hsp70 promoter luciferase, luminescence, 10 µM; HeLa Hsp70 promoter luciferase reporter; scaled: vehicle 0, proteasome-inhibitor control 100%; activation, % at 10 µM; 200,000 compounds, 0.04% hits; AID 1203, 2008;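 active = activation above the mean across all tested compounds plus 3 SD, cutoff set per campaign, cut at about 5.5% in these data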;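 also: 100% = MG132 at 30 µM as the positive control and 0% = DMSO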
HSF1 inh = HSF1 inhibitors in luciferase reporter cells, primary screen, cell-based, NIH3T3, luminescence; 300,000 compounds, 0.77% hits; NIH3T3-HGL HSE-luciferase, MG132-induced, luminescence 8 h; active compounds read low; activity change, negative = inhibition, % at 7.5 µM (by protocol);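 active = more than half of replicate wells show activity change below -50%, luminescence cut by over half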;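 also: luciferase reports HSF-1 transcriptional activity via heat shock element; 0% = median of DMSO wells and -100% = zero luminescence signal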
S1P4 agonist = S1P4 receptor agonists, primary screen, cell-based. Sphingosine 1-phosphate receptor 4 (Homo sapiens), O95977. activation, % at 4.98 µM. S1P4-expressing cell line, agonist reporter assay. 220,000 compounds, 0.35% hits. AID 1509, 2009; in the data active = activation above about 11%;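 also: 0% = DMSO vehicle and 100% = reference agonist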
Target sequence (O95977 whole entry, looked up): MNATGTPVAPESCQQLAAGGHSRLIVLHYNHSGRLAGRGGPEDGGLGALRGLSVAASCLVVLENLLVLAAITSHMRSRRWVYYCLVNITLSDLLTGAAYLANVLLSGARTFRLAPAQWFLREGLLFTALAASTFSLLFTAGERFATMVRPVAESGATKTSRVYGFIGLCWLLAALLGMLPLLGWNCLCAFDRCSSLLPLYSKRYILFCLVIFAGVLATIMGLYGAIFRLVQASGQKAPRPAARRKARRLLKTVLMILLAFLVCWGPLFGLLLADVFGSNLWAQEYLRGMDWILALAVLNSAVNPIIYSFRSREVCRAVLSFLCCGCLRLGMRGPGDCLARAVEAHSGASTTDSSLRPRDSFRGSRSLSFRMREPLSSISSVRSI
HSF1 activator = HSF-1 activators, primary screen, NIH3T3-HGL cells, MG132 stress, luminescence, single point; NIH3T3-HGL HSF-1 luciferase reporter, 8 h; 100% = twice DMSO control signal; activation, % at 9 µM; 300,000 compounds, 1.7% hits; AID 504408, 2011;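 active = mean replicate activation of at least 50% with a set share of replicates each reaching 50%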;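 also: 0% = median of the neutral control wells and 100% = twice that signal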
S1P4 antag = S1P4 receptor antagonists, primary screen, cell-based. Sphingosine 1-phosphate receptor 4 (Homo sapiens), O95977. S1P4-expressing cells, antagonist mode, reporter read-out. inhibition, % at 4.98 µM. 220,000 compounds, 0.26% hits; in the data active = inhibition above about 29%;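 also: 0% = wells stimulated with agonist and 100% = vehicle wells without agonist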
Active calls of the source: *; · = not tested or not shown.

SMILES	S1P3 antag	Hsp70 activator	HSF1 inh	S1P4 agonist	HSF1 activator	S1P4 antag
CCOC(=O)c1cc2c(=O)n3cccc(C)c3nc2n(CCOC)c1=NC(C)=O	-3	·	-63*	0	-72	-5
Cc1ccc(Nc2cc(-n3cccn3)ncn2)c(C)c1	·	0	41	1	52*	-5
CCCCc1ccc(S(=O)(=O)Nc2nnc(C)s2)cc1	·	·	-5	·	-2	·
CC1Cc2ccccc2N1CC(=O)NC(=O)NCc1ccccc1 (stereo not given)	-9	0	-75*	1	-75	-6
O=[N+]([O-])/C=C\c1ccc(N2CCCC2)c(F)c1	5	0	47	3	79*	6
CCC1C/C(=C\c2cccnc2)C(=O)/C(=C/c2cccnc2)C1 (stereo not given)	-8	25*	·	-2	·	7
CSc1nc(Cc2ccccc2)cc(=O)[nH]1	-6	0	-65*	0	-73	1
COC(=O)C1=C(CN2CCc3ccccc32)NC(=O)NC1c1cc(C)ccc1C (stereo not given)	-31	0	12	1	7	-17
O=C(Cc1ccc(-c2ccccc2)cc1)Nc1ccccn1	·	·	13	·	21	·
COc1cc2c(cc1OC)C(c1cc3cccc(C)c3[nH]c1=O)N(C(=O)c1ccco1)CC2 (stereo not given)	·	·	-2	·	12	·
Clc1ccccc1-c1nnc(-c2ccc3c(c2)OCO3)o1	-5	0	62	0	95*	-10
O=C(CCN1CCC(c2cccs2)=N1)c1cccs1	3	·	38	1	65*	6
CCOC(=O)CC(NC(=O)C1c2ccccc2Oc2ccccc21)c1ccccc1Cl (stereo not given)	-13	0	49	-1	102*	-7
COc1cccc(NC(=O)Cn2nnc(C(=O)NCCc3ccccc3)c2N)c1	·	·	5	·	12	·
S=C(NCc1ccco1)N1CCN(c2ccccc2Cl)CC1	15	0	46	1	70*	-12
COc1ccc(Cl)cc1Nc1nc2ccc(C)cc2n2cnnc12	·	·	-2	·	2	·
CCOc1ccc(-c2cnc(NCc3cccc4ccccc34)n2CCOC)cc1	·	·	-83*	·	-88	·
COc1ccc(C=O)cc1Cn1ccnc1C	-8	0	-77*	-1	-77	-2
CCN(CC(=O)Nc1c(F)cccc1F)C(=O)C1CCN(S(=O)(=O)c2ccc(C)cc2C)CC1	·	·	1	·	9	·
CC(=O)Nc1ccc(SCC(=O)c2cc(C)n(Cc3cccs3)c2C)cc1	-49	0	-69*	-1	-75	-24
Cc1ccc(C(C(=O)NC2CCCCC2)N(C(=O)Cc2c[nH]c3ccccc23)c2ccccc2)o1 (stereo not given)	·	0	32	1	58*	-5
O=C(CSc1nc(=O)n2cc(Cl)ccc2n1)Nc1cccc2ccccc12	·	·	16	·	42	·
COc1ccccc1NC(=O)C(=O)Nc1ccccn1	·	0	28	0	59*	1
COc1cc(N)ccc1C(=O)O	·	0	-60*	-1	-62	-5
CCN(CC(=O)Nc1ccc(NC(C)=O)cc1)c1ccc(C(F)(F)F)cn1	8	0	7	1	16	-14
SMILES	S1P3 antag	Hsp70 activator	HSF1 inh	S1P4 agonist	HSF1 activator	S1P4 antag
Cc1cc(N2CCOCC2)n2ncc(-c3ccc(Cl)cc3)c2n1	-9	·	·	0	·	5
O=C1c2ccccc2S(=O)(=O)N1Cc1nnc(-c2ccccc2Br)o1	-26	0	14	-1	1	1
O=C(NCCCN1CCCC1)c1ccc2c(Cl)c3c(nc2c1)CCCC3	-5	0	6	-1	19	-9
CCN(CCNC(=O)c1ccc(CSc2nc3ccncc3[nH]2)cc1)c1ccccc1	-11	0	-6	2	-5	7
COc1ccc(-c2nc3cc([N+](=O)[O-])ccc3o2)cc1	-12	0	37	-3	59*	8
Cc1ccccc1-c1nnc(SCc2ccccc2)o1	-36	0	44	-1	64*	-5
CCC1=NN(C(=O)CCc2ccccc2O)C(O)(C(F)(F)F)C1 (stereo not given)	13	0	-1	0	2	-11
COc1ccc(S(=O)(=O)NC(CC(=O)NCCc2ccccc2)c2ccco2)cc1 (stereo not given)	·	0	-6	-4	2	-1
O=C(NNc1ncccc1Cl)c1c(Cl)cccc1Cl	-11	0	0	0	0	-5
CNC(=O)/C(C#N)=C/c1c(N(Cc2ccccc2)Cc2ccccc2)nc2c(C)cccn2c1=O	-17	0	1	-1	24	7
COC(=O)CC1C(=O)NCCN1C(=S)Nc1ccccc1Cl (stereo not given)	-15	0	-2	0	5	-10
O=C(C1=C[C@H](c2ccc(C(F)(F)F)cc2)C[C@H](OCCCCO)O1)N1CCN(Cc2ccc3c(c2)OCO3)CC1	-7	0	-70*	1	-78	2
N/C(=N\OC(=O)CCC1CCCC1)c1cccc([N+](=O)[O-])c1	-2	0	2	-2	4	-7
COc1ccc2oc(C(=O)OCC(=O)N(C)CC(=O)Nc3ccc(C)cc3)c(C)c2c1	·	·	-51*	·	-61	·
COc1ccc(CCNc2cc(C)nc3c(-c4ccccc4)c(C)nn23)cc1OC	14	0	2	0	13	-15
CCCOc1ccc(NC(N)=O)cc1OCCC	3	0	-68*	-2	-76	-10
O=C(OCC(=O)N1CCc2ccccc21)c1ccccc1	-11	0	34	1	68*	9
COc1cc(NC(=S)NC(=O)CCc2ccccc2)cc(OC)c1	·	·	4	·	2	·
O=C1CC(c2ccccc2)n2nc(NC(=O)c3ccccc3)nc2N1 (stereo not given)	·	0	13	0	64*	9
Cc1ccc(NC(=O)CN2CCC(NC(=O)c3ccccc3F)CC2)cc1C	·	·	-7	·	-4	·
Cc1ccc(C)c2[nH]c(=O)c(CCNC(=O)Cc3cccs3)cc12	4	0	8	1	11	5
CN1C(=O)C2(c3ccccc31)N(C)CC(c1ccccn1)C21SC(=S)N(Cc2ccco2)C1=O (stereo not given)	-9	0	34	-2	85*	8
O=C(CSc1nc2ccccc2c2c1CCCC2)N1CCOCC1	·	·	2	·	8	·
CCOC(=O)c1sc(=NC(=O)c2cccs2)n(C)c1C	-6	0	29	0	53*	-5
COc1cccc(/C=C/C(=O)c2cccc([N+](=O)[O-])c2)c1OC	-1	0	21	3	58*	7
CC1Cc2ccccc2N1CC(=O)NC(=O)NC(C)(C)C (stereo not given)	5	0	-17	-1	-13	-8
O=C(NC1CCN(S(=O)(=O)c2ccccc2)CC1)C1CCCCC1	·	0	-8	2	-14	0
Clc1ccc(Nc2ccc(Cl)nn2)cc1	-18	·	-55*	0	-65	-5
